Screening data (PubChem)
JMJD2A Tudor inh: JMJD2A Tudor domain (human) inhibition; AlphaScreen JMJD2A-Tudor / H3K4me3 peptide binding; O75164; Potency, µM (titrated, usually from 114 µM), for inactives: at the top dose activity change, negative = inhibition, most hits filed as inhibitors; hit rate 4.4% among 390,000; also: % is scaled to controls: 0 for no effect and ±100 for the full control effect; nearly all actives have a fitted effect of over 50% in size
BAZ2B block: blocks human BAZ2B; AlphaScreen BAZ2B-H3K14Ac peptide displacement; Potency, µM (top dose mostly 114 µM), for the others: at the highest dose activity change, negative = inhibition, hits mostly inhibitors; hit rate 4.4% among 360,000; also: % is scaled to controls: 0 for no effect and ±100 for the full control effect; nearly all actives have a fitted effect of over 60% in size
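BAZ2B 50 nM plus b-H3(5-23)K14Ac 50 nM, PBS pH 7.4/0.01% Tween-20, 30 min RT; compound added (max 110 uM), 30 min RT; streptavidin donor/Ni-chelate acceptor beads 10 ug/mL final, 20 min dark; AlphaScreen read.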
ALOX12 inh: blocks human arachidonate 12S-lipoxygenase; P18054; purified 12hLO, xylenol orange hydroperoxide absorbance; Potency, µM (doses to about 108 µM), without a hit: at the highest dose activity change, negative = inhibition, actives largely listed as inhibitors; hit rate 1.1% among 580,000; also: % is scaled to controls: 0 for no effect and ±100 for the full control effect
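Purified human 12hLO (150 nM final) in 25 mM Hepes, 0.01% Triton X-100, pH 7.0 was preincubated 15 min at room temperature with compound. Then 40 uM arachidonic acid was added, 30 min. Hydroperoxide was read by Fe-XO absorbance ratio 573/405 nm.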
Sfp PPTase inh: inhibitors of Bacillus subtilis Sfp phosphopantetheinyl transferase; Q9F4F7; Biochemical Sfp PPTase activity, qHTS; Potency, µM, without a hit: largest response in the series, negative = inhibition, most hits filed as inhibitors; hit rate 3.5% among 310,000;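 also: the enzyme is Sfp with the accession as filed and its product quenches rhodamine fluorescence; 0% = enzyme reaction without inhibitor and -100% = no enzyme wells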
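Fluorescence-quenching assay: 15 nM Sfp-PPTase preincubated 15 min at room temperature with compound, then 5 uM rhodamine-CoA and 12.5 uM BHQ-2-labelled YbbR peptide added. Fluorescence (ex 525/em 598 nm) read at start and after 30 min; difference gives rate.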
HP1b chromo inh: inhibitors of HP1-beta chromodomain binding to methylated histone tails | hit rate 0.56% among 390,000 | Potency, µM (top dose mostly 114 µM), without a hit: at the highest dose activity change, negative = inhibition, actives largely listed as inhibitors | AlphaScreen HP1-beta / biotin-H3K9me3 peptide binding | P83916; also: nearly all actives have a fitted effect of over 70% in size
Target sequence (P83916 whole entry, looked up): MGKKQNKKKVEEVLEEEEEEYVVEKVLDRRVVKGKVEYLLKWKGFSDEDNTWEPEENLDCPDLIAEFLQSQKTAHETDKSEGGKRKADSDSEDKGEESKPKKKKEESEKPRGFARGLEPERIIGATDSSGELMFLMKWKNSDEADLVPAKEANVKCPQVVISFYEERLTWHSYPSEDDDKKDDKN
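HP1-beta protein (50 nM final) preincubated 30 min at room temperature with biotinylated H3(1-18)K9me3 peptide (50 nM) in PBS pH 7.4, 0.01% Tween-20, then compound added for 30 min. AlphaScreen streptavidin donor/nickel chelate acceptor beads (10 ug/mL final), 30 min dark, luminescence read.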
G9a block: inhibitors of human histone lysine methyltransferase G9a; AID 504332; Q96KQ7; Potency, µM (top dose mostly 102 µM), for the others: top-dose activity, negative = inhibition, actives largely listed as inhibitors; G9a H3K9 monomethylation, AlphaScreen, 2 h; hit rate 8.8% among 350,000; also: % is scaled to controls: 0 for no effect and ±100 for the full control effect; nearly all actives have a fitted effect of over 75% in size
Target sequence (Q96KQ7 913-1193 limits assumed): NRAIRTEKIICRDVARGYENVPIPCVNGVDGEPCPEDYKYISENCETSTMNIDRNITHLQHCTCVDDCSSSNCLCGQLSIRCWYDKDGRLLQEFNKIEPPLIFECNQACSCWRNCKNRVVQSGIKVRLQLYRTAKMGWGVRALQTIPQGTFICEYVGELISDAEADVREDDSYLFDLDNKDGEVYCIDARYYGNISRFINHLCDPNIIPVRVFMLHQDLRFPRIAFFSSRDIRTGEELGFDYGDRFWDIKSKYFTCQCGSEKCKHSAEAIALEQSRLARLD
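G9a (20 nM) preincubated 15 min RT with compounds, then 500 nM biotinylated H3K9 peptide and 20 uM SAM added; 2 h RT reaction. Monomethyl-H3K9 product detected by AlphaScreen with anti-H3K9me1 antibody, streptavidin donor and anti-rabbit IgG acceptor beads.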
Numbers without * were called inactive; ? = inconclusive; nt = not tested or not shown; [ ] = dose if it differs, or a comment. The list is not random: actives were taken first. Their share in the collection is about 8.7%. Calls follow the shape of the dose curve; as a rule, active = well fitted curve in the direction sought with a large enough effect; inconclusive = small, poorly fitted or top-dose-only effect, or another doubt; inactive = no such curve, though single readings can be large; an effect the other way counts as inactive or inconclusive. Potency is read from the fitted curve at half-maximal effect.

SMILES	JMJD2A Tudor inh	BAZ2B block	ALOX12 inh	Sfp PPTase inh	HP1b chromo inh	G9a block
O=C(/C=C/Sc1ccccc1)Nc1ccccc1	nt	nt	-25%	nt	nt	nt
COc1ccc(OC)c([C@@H]2Nc3ccc(C(=O)O)cc3[C@@H]3C=CC[C@@H]32)c1	?	-25%	3%	nt	0%	?
O=C1CCC(=O)N1OCCOc1ccc(Cl)c2ccccc12	-8%	3%	0%	23%	34%	8%
Cn1c(=O)c2c(ncn2CC(=O)Nc2cccc(S(=O)(=O)Nc3ccccc3F)c2)n(C)c1=O	-2%	-4%	?	56µM*	?	nt
COc1ccc(C2(C(=O)N3CC4CC(C3)[C@H]3CCCC(=O)N3C4)CC2)cc1 (stereo partly specified)	nt	nt	28%	nt	nt	nt
O=C1/C(=C/c2ccc(F)cc2)C(c2ccccc2)Oc2ccccc21 (stereo unspecified)	nt	nt	-15%	nt	nt	nt
c1ccc(-c2nnc(-c3ccccn3)s2)nc1	?	?	?	89µM*	-15%	-117%[59 µM]
Fc1ccc(-c2cnc(CN3CCN(c4ccccc4Cl)CC3)o2)cc1	nt	nt	3%	nt	nt	nt
Cc1ccc(S(=O)(=O)Nc2ccc(N3CCOCC3)cc2)cc1	-17%	56µM*	13%	-2%	17%	79µM*
C/C(=N\NC(=O)c1nnn(-c2nonc2N)c1CN1CCCCCC1)c1ccc(Br)cc1	-7%	-2%	-3%	4%	44%	50µM*
COc1ccccc1CNC(=O)CS(=O)(=O)c1ccc(C)cc1	-16%	0%	-10%	1%	22%	79µM*
CC1=NOC2(CCN(C(=O)c3ccc(C(F)(F)F)cc3)C2)C1 (stereo unspecified)	nt	nt	71%[176 µM]	nt	nt	nt
CCOC(=O)C1=C(C)N(C)C(=O)C1CC(=O)O (stereo unspecified)	56µM*	-3%	0%	12%	-58%	-16%[59 µM]
CCNc1nc(NC(C)C)nc(N(C)C#N)n1	-12%[11.4 µM]	-2%	-2%	-5%	29%	nt
CN(C)CCCn1c(=S)[nH]c2ccccc2c1=O	0%	-5%	-20%	?	4%	50µM*
CC(O)CNc1nc2sc3c(c2c(=O)n1CCc1ccccc1)CCCCC3 (stereo unspecified)	?	?	-29%	-23%	?	50µM*
COc1cccc(CN2CC[C@@H]3C(=O)NCCCCCCN(Cc4ccncc4)[C@@H]3C2)c1OC	nt	nt	122%	nt	nt	nt
CCCCn1nc(C(=O)N2CCCC2c2ccc3c(c2)OCCO3)c2ccccc2c1=O (stereo unspecified)	nt	nt	4%	nt	nt	nt
O=C(NC1CC1)C1c2ccccc2C(=O)N(C2CCCCC2)C12CCCCC2 (stereo unspecified)	nt	nt	44%	nt	nt	nt
O=C(N/N=C/c1ccc(C(=O)O)cc1)C1=NNC(c2ccccc2)(c2ccccc2)C1	79µM*	?	-5%	-11%	35%	0%
Cc1ccc2oc3c(c(=O)c2c1)C(c1ccc(F)cc1)N(CCCN1CCOCC1)C3=O (stereo unspecified)	nt	-3%	nt	?	nt	45µM*
O=C1[C@H]2CN(Cc3cccc(Cl)c3)C[C@H]2C(=O)N1CCN1CCc2ccccc2C1	nt	nt	31%	nt	nt	nt
O=C(O)c1[nH]c2ccccc2c1NS(=O)(=O)Cc1ccccc1	?	-38%	0%	26%	6%	?
CCOC(=O)Cn1c(=O)cnc2ccccc21	-2%	-2%	0%	3%	17%	27%[12.7 µM]
CCCCCCCCCOc1ccc(C(=O)O)cc1	nt	nt	57%	nt	nt	nt
SMILES	JMJD2A Tudor inh	BAZ2B block	ALOX12 inh	Sfp PPTase inh	HP1b chromo inh	G9a block
CCN(CC)C(=O)c1c(-c2ccc(OC)cc2)noc1[C@H](C)O	nt	nt	-27%[176 µM]	nt	nt	nt
CN(Cc1ccco1)c1ccnc(-c2cccnc2)n1	nt	nt	?	-16%	nt	8%[0.501 µM]
Cc1ccc(C)c(C(C)NC(=O)COc2ccccc2C#N)c1 (stereo unspecified)	nt	nt	-2%	nt	nt	nt
CCC(CC)COC(=O)C(C#N)c1nc2ccccc2nc1N1CCN(CC)CC1 (stereo unspecified)	?	35µM*	?	-23%	7%	45µM*
O=[N+]([O-])c1ccc(N2N=C(c3ccco3)CC2c2ccccc2)cc1 (stereo unspecified)	-28%	?	?	50µM*	-15%	7.9µM*
CCOC(=O)CCCCC(=O)c1[nH]c(=O)[nH]c1C[n+]1ccccc1	nt	-8%	nt	13%	nt	?
COc1ccc(CN2CCN(Cc3ccc4ccccc4c3)CC2)cc1OC	2.8µM*	16µM*	?	?	25µM*	-1%[2.33 µM]
Cn1nc(C(=O)OCC(=O)NC(=O)c2ccc(C(C)(C)C)cc2)c2ccccc2c1=O	nt	nt	22%	nt	nt	nt
COc1ccc([C@H]2C[C@@H](O)[C@@H](O)[C@@H]2NC(=O)c2cc(C)n(C)n2)cc1	nt	nt	-4%[176 µM]	nt	nt	nt
COc1ccc(-n2c(-c3ccco3)n[nH]c2=S)cc1	4.5µM*	-3%	?	-19%	?	4µM*
N#CC1=C(N)NC(=S)C(C(N)=O)C1c1ccccc1F (stereo unspecified)	-29%	-15%	0%	0.71µM*	9%	50µM*
Cc1cc(/C=N/NC(=O)c2ccccc2F)c(C)n1-c1ccccc1	-20%	-37%	8%	2%	-7%	50µM*
CCSc1ncc(/C=N/Nc2ccc(F)cc2)n1C	?	?	1%	0%	-12%	25µM*
COC(=O)C1CCN(C2=C(NS(=O)(=O)c3ccc(Cl)cc3)C(=O)c3ccccc3C2=O)CC1	?	11µM*	-26%	-15%	?	-175%[59 µM]
Cc1ccc2nc(NC(=O)CSCc3ccccc3)sc2c1	-8%	2%	-1%[57.4 µM]	1%	51%	?
CC1CC(C)(C)NC(=S)N1CCC(=O)N1CCN(c2ccccc2)CC1 (stereo unspecified)	-4%	-22%	?	-3%	7%	40µM*
COc1ccccc1-n1c(=O)c2c(n3cnnc13)-c1ccccc1CC21CCCCC1	nt	nt	12%	nt	nt	nt
CC(=O)Nc1ccc(NC(=O)CSc2nnc(NC(=O)C3CC(=O)N(c4ccc(F)cc4)C3)s2)cc1 (stereo unspecified)	-1%	-14%	-2%	12%	27%	-10%
CN(C)CCCN(C(=O)COc1ccccc1)c1nc2ccc(Cl)cc2s1	-22%	nt	?	-16%	4%	?
CC(C)=NOc1cc(NC(=O)CCl)cc([N+](=O)[O-])c1	-12%	-11%	-11%	-21%	42%	56µM*
Cc1ccc(-c2ccc3nnc(CNC(=O)c4cccc(C#N)c4)n3n2)cc1	nt	nt	5%	nt	nt	nt
CN(C)S(=O)(=O)c1ccc(NC(=S)NC(=O)c2cccs2)cc1	-25%	-17%	?	32µM*	15%	-1%
COc1ccc(C(=O)/C=C/Nc2ccc(S(=O)(=O)Nc3cc(OC)nc(OC)n3)cc2)c(OC)c1	-26%	-22%	-14%	-4%	10%	25µM*
